Spn PMK inh = inhibitors of Streptococcus pneumoniae phosphomevalonate kinase; purified PMK, PK/LDH-coupled NADH absorbance 340 nm; inhibition, % at 10 µM; actives 0.49% (n = 65,000);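 active = top-ranked compounds by inhibition in the single 10 µM screen, taking a fixed number of the strongest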;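 note: 0% = full reaction with DMSO carrier and 100% = background rate without enzyme reaction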
Autofluor 339 = intrinsic fluorescence of library compounds, ex339/em460 – biochemical, MLSMR library, data from DPM-DC assay, artefact control, profiling panel; compound autofluorescence, ex339/em460 nm, NADH buffer; stronger effect = higher value; 1 = no-compound wells, NADH background; actives 5.5% (n = 65,000); fluorescence fold increase at 10 µM;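 active = at 10 µM, mean starting fluorescence two-fold or more over control wells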;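 note: signal is the first read of a kinetic run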
Spn MK inh = S. pneumoniae mevalonate kinase inhibition | inhibition, % at 10 µM | actives 0.48% (n = 65,000) | purified MK, PK/LDH-coupled NADH absorbance 340 nm | AID 555;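 active = ranked among the strongest by inhibition in the single 10 µM screen, a fixed top-ranked set picked for dose follow-up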
A340 absorber = absorbance at 340 nm; compound absorbance at 340 nm, fold over control; fold change at 10 µM; 65,000 tested, under 10 active; AID 708;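 active = at 10 µM dose, initial 340 nm absorbance at least 2 fold that of control wells; inactive = change under 2 fold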;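 note: initial absorbance extrapolated from kinetic A340 decline of NADH oxidation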
Spn DPM-DC inh = inhibitors of Streptococcus pneumoniae diphosphomevalonate decarboxylase; calls only at 10 µM; actives 0.49% (n = 65,000); purified DPM-DC, PK/LDH coupled NADH fluorescence;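 active = the 320 compounds with the highest percent inhibition in the single-dose primary screen, excluding strongly autofluorescent ones, cut at about 32% in these data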;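 note: kinetic rate of NADH fluorescence loss reporting ADP formed by the decarboxylase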
NADH enzymes = blocks coupling enzymes of NAD/NADH assays; coupled PK/LDH NADH assays, four targets; IC50, µM (doses to about 10 µM), without a hit: at the top dose inhibition; actives 0.02% (n = 65,000); AID 774;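 active = single-dose screening hits from any of four coupled enzyme assays that gave an IC50 when retested across doses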;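 note: the DPM-DC format reads NADH fluorescence rather than 340 nm absorbance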
* hit, by the source's call; i = inactive; x = not tested or not shown; + = active, no number. Shown are actives, neighbours in structure and some others; about 6.8% of the full set was active somewhere.

SMILES | Spn PMK inh | Autofluor 339 | Spn MK inh | A340 absorber | Spn DPM-DC inh | NADH enzymes
CCOc1ccc(-c2cc(C(=O)N3CCN(C)CC3)c3ccccc3n2)cc1 | 9.0 | 5.16* | 0.0 | 1.08 | x | 5.0%
CSCCC(NC(=O)c1ccc(C)o1)C(=O)O (centres undefined) | 0.0 | 1.14 | 1.0 | 1.03 | i | 0.0%
COc1ccc(OC)c2c(C)cc(NCCN3CCOCC3)nc12 | 10.0 | 2.09* | 5.0 | 1.05 | x | 8.0%
CCOC(=O)C1CCN(Cc2ccc(F)c(Br)c2)CC1 | 9.0 | 0.98 | 51.0* | 1 | i | 6.0%
COc1cccc(NC(=O)Cn2c(SCC(=O)N3CCOCC3)nc3ccccc32)c1 | 3.0 | 1.09 | 9.0 | 1.02 | i | 4.0%
Cc1noc(C)c1S(=O)(=O)N1CCC(C(=O)NC2CCCc3ccccc32)CC1 (centres undefined) | 17.0 | 1.08 | 0.0 | 1.04 | i | 6.0%
c1coc(-c2nnc(-c3cccs3)o2)c1 | 24.0 | 3.35* | 0.0 | 1 | x | 6.0%
Cc1cc2n(n1)C(c1ccc(N(C)C)cc1)Nc1ccccc1-2 (centres undefined) | 6.0 | 3.71* | 0.0 | 1.07 | x | 3.0%
COc1cc(NC(=O)c2ccco2)c(OC)cc1NC(=O)CCC(=O)Nc1cc(C)cc(C)c1 | 5.0 | 1.14 | 0.0 | 1.02 | i | 4.0%
CCOCCCn1c(=S)[nH]c2cc(C(=O)N3CCOCC3)ccc2c1=O | 11.0 | 1 | 10.0 | 1.02 | i | 7.0%
Cc1occc1-c1nnc(SCC(=O)NC(C)(C)C)n1C(C)c1ccccc1 (centres undefined) | 11.0 | 1.12 | 5.0 | 0.98 | i | 5.0%
CCC(C)n1c(-c2cccs2)nc2nc3ccccc3nc21 (centres undefined) | 2.0 | 3.94* | 2.0 | 1.12 | x | 2.0%
O=C(NC1CCCc2ccccc21)C1CCC(CNc2c(N3CCOCC3)c(=O)c2=O)CC1 (centres undefined) | 9.0 | 1.06 | 9.0 | 1.03 | i | 7.0%
Cc1cc(O)c(NC(=O)c2ccc(Br)o2)cc1C | 5.0 | 1.02 | 8.0 | 1 | i | 11.0%
O=C(O)[C@@H](c1ccccc1)N1Cc2ccccc2C1=O | 7.0 | 1.09 | 72.0* | 1.08 | i | 27.0%
Cc1ccc(-c2nnn(CC(=O)N(CC(=O)NCC3CCCO3)c3ccc(F)c(Cl)c3)n2)o1 (centres undefined) | 44.0* | 1.05 | 0.0 | 1.06 | i | 15.0%
CC(C)CNS(=O)(=O)c1ccccc1C(=O)N1CCCCC1 | 5.0 | 1.13 | 8.0 | 1 | i | 4.0%
COc1ccc(CCCC(=O)O)c(C)c1 | 0.0 | 1.08 | 3.0 | 1.06 | i | 1.0%
Cc1ccc(Cc2c(C)nc3c(C(=O)O)cnn3c2C)cc1 | 16.0 | 1.63 | 3.0 | 0.99 | i | 5.0%
COC(=O)c1c(NC(=O)c2nn(C)cc2Cl)sc2c1CCCC2 | 7.0 | 2.36* | 0.0 | 1.04 | x | 4.0%
C=CCn1cnc2c(c1=O)c1nc3ccccc3nc1n2-c1ccccc1 | 13.0 | 2.43* | 0.0 | 1.08 | i | 13.0%
COc1ccc(CCNC(=O)c2ccc3nc(-c4ccco4)c(-c4ccco4)nc3c2)cc1OC | 15.0 | 2.42* | 27.0 | 1.02 | i | 19.0%
CC1(C(=O)N(CC(=O)NC2CCCC2)Cc2ccco2)CC(=O)N=C2C=CC=CN21 (centres undefined) | 8.0 | 4.85* | 6.0 | 1.02 | x | 7.0%
CCN(C(=O)c1coc(=O)c(Br)c1)c1ccc2c(c1)OCO2 | 13.0 | 3.35* | 0.0 | 1.14 | x | 7.0%
CC(C)CN(CC(C)C)S(=O)(=O)N1CCC(C(=O)NC2CCCCCCC2)CC1 | 30.0* | 1.02 | 1.0 | 0.99 | i | 10.0%
SMILES | Spn PMK inh | Autofluor 339 | Spn MK inh | A340 absorber | Spn DPM-DC inh | NADH enzymes
NC(=O)c1oc2ccccc2c1NC(=O)c1nc2ccccc2s1 | 4.0 | 2.65* | 2.0 | 1.12 | i | 2.0%
O=C(O)CCc1nn2cc(-c3ccccc3)nc2[nH]c1=O | 4.0 | 2.35* | 3.0 | 1.07 | x | 4.0%
CC(C)OCCCn1c(=NC(=O)c2ccncc2)c(C#N)cc2c(=O)n3ccccc3nc21 | 12.0 | 3.59* | 3.0 | 1.05 | x | 8.0%
Cc1cc(C)nc(Sc2c(C)n[nH]c2C)n1 | 6.0 | 1.11 | 0.0 | 1.01 | i | 2.0%
O=C(CCN1CCN(Cc2ccccc2)CC1)Nc1cccc(Cl)c1 | 15.0 | 1.09 | 12.0 | 1 | i | 9.0%
NC(=O)c1ccccc1NS(=O)(=O)Cc1ccc(Cl)cc1 | 3.0 | 3.92* | 2.0 | 1.05 | x | 3.0%
CCn1cc(-c2cc(C(F)(F)F)n3nc(C(=O)O)cc3n2)c(C)n1 | 4.0 | 1.65 | 5.0 | 1.02 | i | 3.0%
N#Cc1nc(Cc2ccccc2)oc1N1CCC(Cc2ccccc2)CC1 | 0.0 | 1.1 | 1.0 | 1.04 | i | 0.0%
Cc1cccc(-n2nnnc2SCc2csc(-c3ccccc3)n2)c1 | 14.0 | 1 | 7.0 | 0.99 | i | 2.0%
Cc1nn(-c2ccccc2)c2sc(C(=O)N(CC(=O)NC3CCCC3)Cc3ccco3)cc12 | 1.0 | 1.18 | 9.0 | 1.05 | i | 3.0%
CC(c1ccccc1)C(CC(=O)O)C(=O)NC1CCCCC1 (centres undefined) | 27.0* | 1.07 | 8.0 | 1.03 | i | 12.0%
COc1ccc(C(=O)Nc2ccncc2)cc1OC | 40.0* | 0.96 | 3.0 | 1.03 | i | 14.0%
Cc1ccc(-c2cn3cccnc3n2)cc1NC(=O)c1ccc(Br)o1 | 17.0 | 3.47* | 0.0 | 1.02 | x | 4.0%
CCOC(=O)c1c(NC(=O)c2noc3c2CCCC3)sc(C)c1C | 0.0 | 3.26* | 22.0 | 1.03 | i | 16.0%
COc1cc(S(=O)(=O)N2CCN(C)CC2)ccc1Cl | 6.0 | 1.05 | 9.0 | 0.98 | i | 5.0%
CCCCC(CC)CNC(=O)c1ccc2c(c1)OCO2 (centres undefined) | 20.0 | 1.12 | 4.0 | 1.02 | i | 8.0%
CC(=O)Nc1ccc(S(=O)(=O)N(Cc2ccco2)CC2CCCO2)cc1 (centres undefined) | 7.0 | 1.09 | 6.0 | 1 | i | 4.0%
Cc1nc(CSc2nnc3scc(-c4ccc(Cl)cc4)n23)cs1 | 8.0 | 1.1 | 11.0 | 1.09 | i | 6.0%
Cn1c(=O)c2c3c(sc2n2c(SCC(N)=O)nnc12)CC(C(C)(C)C)CC3 (centres undefined) | 3.0 | 1.12 | 0.0 | 1.03 | i | 1.0%
CCOC(=O)N1CCN(C(=O)Nc2ccc3nc(C)sc3c2)CC1 | 4.0 | 1.22 | 0.0 | 1.04 | i | 1.0%
COc1ccc(-c2nc(C#N)c(N3CCN(c4ccccc4)CC3)o2)cc1 | 6.0 | 1.45 | 10.0 | 0.99 | i | 6.0%
CCOc1ccc(-c2nc(C#N)c(N3CCOCC3)o2)cc1 | 2.0 | 2.18* | 12.0 | 1.1 | x | 7.0%
CCC1(CC)Nc2ccccc2C(=O)N1c1ccc(NC(C)=O)cc1 | 17.0 | 3.73* | 5.0 | 1.02 | x | 11.0%
CCOc1cc(C2Nc3ccccc3C(=O)N2c2ccccc2)ccc1O (centres undefined) | 1.0 | 3.59* | 11.0 | 1.05 | x | 6.0%
CC(C)OC(=O)CC(=O)CSc1nc2c(cc1C#N)CCC2 | 18.0 | 3.69* | 8.0 | 1.04 | x | 13.0%

Screens (PubChem)
